# Source: PubChem BioAssay (The Scripps Research Institute Molecular Screening Center)
# GBA activity up: glucocerebrosidase activity enhancement. L444P Gaucher fibroblasts, 4-MU-glucoside fluorescence, 3 days. AID 784. hit rate 0.44% among 30,000. activation, % at 10 µM. P04062; in the data active = activation above about 65%;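 note: 0% = vehicle wells and 100% = positive control wells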
# Starred values were filed as active, the others as inactive. Shown is part of a subset that was picked to be rich in hits.
SMILES,GBA activity up
Cc1ccc(OCC(=O)Nc2ccc(-c3nc4ncccc4o3)cc2)c(C)c1,-12.3
COC(=O)c1ccc(CSc2ncnc3c2nnn3-c2ccc(OC)cc2)o1,-5.1
COc1ccccc1-n1c(CNc2c(C)cccc2C)nnc1SCC(=O)N1CCOCC1,12.2
CCN1C(=O)NC2C1N(S(C)(=O)=O)CCN2S(C)(=O)=O (stereo not drawn),-3.8
CC(=O)c1c(C)[nH]c(C(=O)NCCN2CCC(C)CC2)c1C,7.4
CCN1CCN(C(c2ccc(OC)c(OC)c2)c2nnnn2C(C)(C)C)CC1 (stereo not drawn),140.4*
C=CCn1c(-c2ccco2)n[nH]c1=S,5.8
Cn1c(Sc2nc3ccccc3n2C)nc2ccccc21,-19.8
Cc1ccc(C)n1-c1ccc(C(=O)NCC2CCCO2)cc1 (stereo not drawn),93.2*
Cn1c(=O)c2c(n(C)c1=O)=NC1(CCCCC1)ON=2,-20.5
COc1ccc(/C(O)=C(\C#N)c2nc3ccccc3n2C)cc1OC,1.8
COc1ccc(C2C3=C(CCCC3=O)Nc3nc4ccccc4n32)cc1OC (stereo not drawn),-19.8
O=C(CN(CCc1ccccc1)C(=O)CNS(=O)(=O)c1ccccc1)NCC1CCCO1 (stereo not drawn),-6.9
O=C(NCC1CCCCC1)c1ccco1,-1.2
CC1=C(C#N)c2nc(N)c(C#N)c(C)c2/C1=C\c1ccccc1,0.3
Cc1ccc(S(=O)(=O)Nc2ccc(-c3nnc(SCC#N)n3C)cc2)cc1,-4.0
CC(=Nc1ccc2c(c1)nc(CO)n2C)C1=C(O)CC(C)(C)CC1=O,-18.7
CC(=O)Nc1ccc(C(=O)CSc2nnnn2C(C)C)cc1,-15.8
Cc1cc(-c2nnc(SCc3cccnc3)o2)no1,86.1*
COC(=O)c1sc(NC(=O)Cc2cccs2)nc1C,-4.5
COc1ccc(N(C(=O)Cn2nnc3ccccc32)C(C(=O)NCc2ccco2)c2cccnc2)cc1 (stereo not drawn),-2.9
O=C(CSc1nnc2c(n1)[nH]c1ccc(F)cc12)OCc1ccccc1,76.5*
C/C(=N\O)c1ccc2c3ccccc3n(C)c2c1,77.2*
CC(=O)OC(Cn1ccnc1)c1ccccc1 (stereo not drawn),-10.1
COCc1cc(C)nc(SCC(=O)Nc2ccccc2C)c1C#N,52.1
SMILES,GBA activity up
COCc1cc(C)nc(N2CCN(c3ccccc3)CC2)c1C#N,-0.3
O=C(COC(=O)c1ccccc1NC(=O)c1ccco1)NCCC1=CCCCC1,28.4
CCN=C1SC(CC(=O)Nc2ccccc2)C(=O)N1CC (stereo not drawn),5.8
COc1ccc(S(=O)(=O)N(CC(=O)N2CCN(C)CC2)c2ccccc2)cc1OC,-47.9
COC(=O)CN1C(=O)C2(OCCCO2)c2cc(Br)ccc21,139.3*
CCCc1nnc(NC(=O)C2CCCO2)s1 (stereo not drawn),2.9
COc1cccc(S(=O)(=O)NCc2ccc(C(=O)NCC3CCCO3)cc2)c1 (stereo not drawn),2.4
COc1ccccc1-c1nnc(SCC(=O)O)n1C,1.4
CC(O)c1cccc(NC2=CC(=O)CC(C)(C)C2)c1 (stereo not drawn),4.7
COC(=O)c1cc(C(=O)OC)cc(N2C(=O)CN=C2Nc2nc(C)cc(C)n2)c1,-18.1
CC1(C)CC(=O)C=C(NCC2CCCO2)C1 (stereo not drawn),2.0
Cn1c(-c2ccc(Br)o2)nc2ccccc21,5.0
O=C(CN1C(=O)C2(OCCCO2)c2ccccc21)NCc1ccccc1,-4.0
Cc1ccc2c3c(c(SCC(=O)Nc4nonc4C)nc2c1)CCCC3,14.3
CNC(=O)CN(c1cccc2ccccc12)S(C)(=O)=O,-30.8
Cc1noc(C)c1CSc1nnc2c(C)cc3ccccc3n12,-16.6
CSc1ccc(N2C(=O)NC3(CCCCC3)C2=O)cc1,12.9
CCOC(=O)CN1C(=O)C2(OCCCO2)c2ccccc21,0.2
CN=C1SC(CC(=O)Nc2sc(C)c(C)c2C(=O)OC)C(=O)N1C (stereo not drawn),-13.6
CCCCS(=O)(=O)Nc1ccc(C(=O)NCC2CCCO2)cc1 (stereo not drawn),-10.1
COc1ccc(NC(=O)CN2CCN(S(=O)(=O)c3ccc(C(C)C)cc3)CC2)cc1OC,65.8*
Cc1nc(SCC(=O)Nc2ccc3c(c2)OCCO3)c2oc3ccccc3c2n1,149.1*
COc1ccc(C(CC(=O)O)NC(=O)c2cccs2)cc1 (stereo not drawn),-1.6
CN(C)c1ccc(-c2nc3ccccc3n2C)cc1,80.7*
Cc1ccc(C(=O)N2CCN(C(=O)c3ccc(C)c(C)c3)C(C)C2)cc1C (stereo not drawn),-1.8
SMILES,GBA activity up
O=C(NC12CC3CC(CC(C3)C1)C2)N1CCC(n2nnc3ccccc32)CC1,-17.4
C=CCN1CCN(C(c2ccccc2)c2nnnn2CCC(C)C)CC1 (stereo not drawn),-3.9
C=CCn1c(-c2c[nH]c3ccccc23)n[nH]c1=S,66.9*
Cn1c(Cc2ccccc2)nnc1SCC(=O)Nc1ccccc1N1CCOCC1,96.1*
COc1ccc(CNC(=O)CN(CC2CCCO2)C(=O)CNS(=O)(=O)c2ccccc2)cc1 (stereo not drawn),-7.4
OCc1nnn(-c2cccc(C(F)(F)F)c2)c1CO,3.8
CCc1ccc(OCC(=O)Nc2ncc3c(n2)CC(C)(C)CC3=O)cc1,-46.2
Cc1cccc(NC(=O)CSc2ncnc3c2oc2ccccc23)c1,-9.8
Cc1ccc(CN(Cc2cc3cccc(C)c3[nH]c2=O)C(=O)N(C)C)cc1,-11.7
CCOC(=O)c1ccc(NC(=O)CSc2nnc(C)n2-c2ccccc2)cc1,9.1
